Measured values: PubChem BioAssay (NCI)
The panel holds about 83,000 compounds, 20% with a hit somewhere; the sample as a whole holds those more often.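 The test compound was applied at a single concentration to cells in 96-well plates for 48 hours, and percent growth was recorded.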 The source made the active and inactive calls. How the source made its calls: active means growth percent below 10; inactive means the rest.

Tests used:
Test in all cases: NCI-60 one-dose screen, 48 h (100 = growth as untreated, 0 = no growth, -100 = all killed)
Settings in all cases: 10 µM unless noted
HCT-15 colon = tested on: HCT-15 colon
HT29 colon = tested on: HT29 colon
SNB-75 CNS = tested on: SNB-75 CNS
SNB-19 CNS = tested on: SNB-19 CNS
U251 CNS = tested on: U251 CNS
PC-3 prostate = tested on: PC-3 prostate
SK-MEL-5 melanoma = tested on: SK-MEL-5 melanoma
UACC-62 melanoma = tested on: UACC-62 melanoma
LOX IMVI melanoma = tested on: LOX IMVI melanoma
SK-MEL-28 melanoma = tested on: SK-MEL-28 melanoma
SK-MEL-2 melanoma = tested on: SK-MEL-2 melanoma
EKVX NSCLC = tested on: EKVX NSCLC
SN12C renal = tested on: SN12C renal
UO-31 renal = tested on: UO-31 renal
TK-10 renal = tested on: TK-10 renal
ACHN renal = tested on: ACHN renal
CAKI-1 renal = tested on: CAKI-1 renal
A498 renal = tested on: A498 renal
CCRF-CEM leukemia = tested on: CCRF-CEM leukemia
MOLT-4 leukemia = tested on: MOLT-4 leukemia

Measured: growth

CCN(CCC#N)c1ccccc1
inactive: HCT-15 colon 108% | HT29 colon 109% | SNB-75 CNS 98.6% | SNB-19 CNS 106% | U251 CNS 103% | PC-3 prostate 90.8% | SK-MEL-5 melanoma 111% | UACC-62 melanoma 98.2% | LOX IMVI melanoma 102% | SK-MEL-28 melanoma 113% | SK-MEL-2 melanoma 106% | EKVX NSCLC 101% | SN12C renal 90.8% | UO-31 renal 89.1% | TK-10 renal 117% | ACHN renal 112% | CAKI-1 renal 97.7% | A498 renal 130% | CCRF-CEM leukemia 93.6% | MOLT-4 leukemia 101%

CCCCCCCCCCCCCC1=NC(C)(C)CN1C(C)C
active: HCT-15 colon -65.1% | HT29 colon -57.5% | SNB-75 CNS -41.1% | U251 CNS -63.5% | PC-3 prostate -37.6% | SK-MEL-5 melanoma -86.7% | UACC-62 melanoma -70.8% | LOX IMVI melanoma -74.1% | SK-MEL-28 melanoma -73% | SK-MEL-2 melanoma -66.3% | EKVX NSCLC -2.5% | SN12C renal 9.87% | UO-31 renal -65.1% | TK-10 renal -73% | ACHN renal -67.2% | CAKI-1 renal -67% | CCRF-CEM leukemia -44.1% | MOLT-4 leukemia -58.5%
inactive: SNB-19 CNS 28.9% | A498 renal 87.7%

CCn1c(=O)c(C(=O)NCCCO)c(O)c2ccccc21
inactive: HCT-15 colon 103% | HT29 colon 109% | SNB-75 CNS 96.8% | SNB-19 CNS 102% | U251 CNS 98.1% | PC-3 prostate 101% | SK-MEL-5 melanoma 94.2% | UACC-62 melanoma 94.4% | LOX IMVI melanoma 98.5% | SK-MEL-28 melanoma 118% | SK-MEL-2 melanoma 112% | EKVX NSCLC 65.6% | SN12C renal 104% | UO-31 renal 86.9% | TK-10 renal 180% | ACHN renal 102% | CAKI-1 renal 116% | A498 renal 109% | CCRF-CEM leukemia 103% | MOLT-4 leukemia 100%

CCN1C(=O)C(C)C=C(C)C=C1C (stereo not given)
inactive: HCT-15 colon 99.9% | HT29 colon 111% | SNB-75 CNS 104% | SNB-19 CNS 109% | U251 CNS 111% | PC-3 prostate 123% | SK-MEL-5 melanoma 98.1% | UACC-62 melanoma 103% | LOX IMVI melanoma 103% | SK-MEL-28 melanoma 116% | SK-MEL-2 melanoma 102% | EKVX NSCLC 114% | SN12C renal 112% | UO-31 renal 86.8% | TK-10 renal 105% | ACHN renal 102% | CAKI-1 renal 107% | A498 renal 112% | CCRF-CEM leukemia 102% | MOLT-4 leukemia 92.4%

C=C1C(=O)O[C@H]2[C@H]1CC/C(COC(=O)NCc1cn(C)c3ccccc13)=C\CC[C@@]1(C)O[C@@H]21
inactive: SNB-75 CNS 50% | SNB-19 CNS 54.2% | SK-MEL-5 melanoma 10.6% | EKVX NSCLC 29.6% | A498 renal 63.4%
active: HCT-15 colon -45.8% | HT29 colon -62% | U251 CNS 0.165% | PC-3 prostate 8.71% | UACC-62 melanoma -41% | LOX IMVI melanoma -65% | SK-MEL-28 melanoma -14.6% | SK-MEL-2 melanoma -2.82% | SN12C renal 2.93% | UO-31 renal -88.3% | TK-10 renal -47.8% | ACHN renal -36.2% | CAKI-1 renal -18.7% | CCRF-CEM leukemia -13.3% | MOLT-4 leukemia -15.4%

CCOC(=O)Cn1c(-c2nonc2NC(=O)c2ccccc2F)nc2ccccc21
inactive: HCT-15 colon 29.2% | HT29 colon 27.4% | SNB-75 CNS 70.1% | SNB-19 CNS 47.1% | U251 CNS 28.1% | PC-3 prostate 44.7% | SK-MEL-5 melanoma 32.4% | UACC-62 melanoma 42.4% | LOX IMVI melanoma 10.3% | SK-MEL-28 melanoma 71.1% | SK-MEL-2 melanoma 78% | EKVX NSCLC 71.1% | SN12C renal 57.9% | UO-31 renal 54.5% | TK-10 renal 66.1% | ACHN renal 46.5% | CAKI-1 renal 25% | A498 renal 82.5% | CCRF-CEM leukemia 42.3% | MOLT-4 leukemia 25%

COc1cc(NCCC2CCCCN2)c2ncccc2c1OC (stereo not given)
inactive: HCT-15 colon 86.1% | HT29 colon 73.7% | SNB-75 CNS 156% | SNB-19 CNS 91.8% | U251 CNS 33.5% | PC-3 prostate 68.2% | SK-MEL-5 melanoma 77.8% | UACC-62 melanoma 81.1% | LOX IMVI melanoma 15% | SK-MEL-28 melanoma 107% | SK-MEL-2 melanoma 50.5% | EKVX NSCLC 114% | SN12C renal 81.6% | UO-31 renal 65.3% | TK-10 renal 104% | ACHN renal 82.9% | CAKI-1 renal 100% | A498 renal 113% | CCRF-CEM leukemia 47.2% | MOLT-4 leukemia 43%

COc1cc(C2CC(c3ccc(Cl)cc3)=NN2C(C)=O)ccc1Oc1nc2c(c(=O)n(C)c(=O)n2C)n1C (stereo not given)
inactive: HCT-15 colon 88.5% | HT29 colon 73.8% | SNB-75 CNS 75% | SNB-19 CNS 59.8% | U251 CNS 80.7% | PC-3 prostate 75.6% | SK-MEL-5 melanoma 55.6% | UACC-62 melanoma 75.9% | LOX IMVI melanoma 64.5% | SK-MEL-28 melanoma 86.6% | SK-MEL-2 melanoma 105% | EKVX NSCLC 83.6% | SN12C renal 50.3% | UO-31 renal 76.3% | TK-10 renal 110% | ACHN renal 87.2% | CAKI-1 renal 81.5% | A498 renal 77.4% | CCRF-CEM leukemia 80.5% | MOLT-4 leukemia 62.6%

N=C(N)c1ccc(NCCNc2ccc(C(=N)N)cc2)cc1
inactive: HCT-15 colon 90.6% | HT29 colon 103% | SNB-75 CNS 101% | SNB-19 CNS 116% | U251 CNS 89.8% | PC-3 prostate 123% | SK-MEL-5 melanoma 82% | UACC-62 melanoma 81.8% | LOX IMVI melanoma 86.8% | SK-MEL-28 melanoma 114% | SK-MEL-2 melanoma 97.3% | EKVX NSCLC 102% | SN12C renal 46% | UO-31 renal 87.2% | TK-10 renal 111% | ACHN renal 85.5% | CAKI-1 renal 74.3% | A498 renal 90.2%
active: CCRF-CEM leukemia -71.7% | MOLT-4 leukemia -52.9%

COC(=O)C(Br)(C(=O)OC)C(Br)C(Br)C(Br)c1ccccc1 (stereo not given)
active: HCT-15 colon -37.8% | LOX IMVI melanoma 9.1% | UO-31 renal -8.98% | TK-10 renal -45.2% | ACHN renal -70% | CAKI-1 renal -69.6% | CCRF-CEM leukemia 0.438%
inactive: HT29 colon 32.3% | SNB-75 CNS 92.4% | SNB-19 CNS 98.6% | U251 CNS 81.5% | PC-3 prostate 93.3% | SK-MEL-5 melanoma 98.4% | UACC-62 melanoma 60.2% | SK-MEL-28 melanoma 108% | SK-MEL-2 melanoma 83.6% | EKVX NSCLC 105% | SN12C renal 96.7% | A498 renal 101% | MOLT-4 leukemia 50.1%

Oc1c(C(Nc2cccc3ccccc23)c2ccccc2)ccc2cccnc12 (stereo not given)
active: SK-MEL-2 melanoma 0.608% | MOLT-4 leukemia -11.9%
inactive: HCT-15 colon 28.1% | HT29 colon 29.3% | SNB-75 CNS 72.2% | SNB-19 CNS 51.7% | U251 CNS 20.6% | PC-3 prostate 38.1% | SK-MEL-5 melanoma 43.9% | UACC-62 melanoma 14.7% | LOX IMVI melanoma 15.3% | SK-MEL-28 melanoma 57.6% | EKVX NSCLC 31% | SN12C renal 38.9% | UO-31 renal 20.4% | TK-10 renal 46% | ACHN renal 22.1% | CAKI-1 renal 12.7% | A498 renal 36.7% | CCRF-CEM leukemia 13.2%

COc1ccc(-c2cc(-c3cn(-c4cccc(Cl)c4)nc3-c3ccc(OC)cc3)[nH]c(=S)n2)cc1
active: LOX IMVI melanoma 7.63%
inactive: HCT-15 colon 95.4% | HT29 colon 20.6% | SNB-75 CNS 102% | SNB-19 CNS 81.6% | U251 CNS 72.6% | PC-3 prostate 67.3% | SK-MEL-5 melanoma 88.5% | UACC-62 melanoma 88% | SK-MEL-28 melanoma 95.5% | SK-MEL-2 melanoma 88.9% | EKVX NSCLC 90.4% | SN12C renal 73.6% | UO-31 renal 84.7% | TK-10 renal 93.8% | ACHN renal 80.5% | CAKI-1 renal 104% | A498 renal 69.3% | CCRF-CEM leukemia 73.6% | MOLT-4 leukemia 42.4%

Clc1cc(Cl)cc(-c2cnc3nonc3n2)c1
inactive: HCT-15 colon 64.4% | HT29 colon 92.8% | SNB-75 CNS 99% | SNB-19 CNS 93.4% | U251 CNS 106% | PC-3 prostate 90.9% | SK-MEL-5 melanoma 107% | UACC-62 melanoma 83.1% | LOX IMVI melanoma 95% | SK-MEL-28 melanoma 91.5% | SK-MEL-2 melanoma 98.5% | EKVX NSCLC 102% | SN12C renal 99.4% | UO-31 renal 62.3% | TK-10 renal 79.9% | ACHN renal 72.6% | CAKI-1 renal 93.5% | A498 renal 100% | CCRF-CEM leukemia 50.5% | MOLT-4 leukemia 92.9%

C/C(=N\NC(=O)CSc1nc2ccccc2c(=O)n1CCc1ccc(S(N)(=O)=O)cc1)c1ccc(Br)cc1
active: U251 CNS 8.33%
inactive: HCT-15 colon 94.7% | HT29 colon 44.7% | SNB-75 CNS 84.7% | SNB-19 CNS 63.9% | PC-3 prostate 44.9% | SK-MEL-5 melanoma 61.5% | UACC-62 melanoma 79% | LOX IMVI melanoma 63.3% | SK-MEL-28 melanoma 79.7% | SK-MEL-2 melanoma 80.4% | EKVX NSCLC 88.2% | SN12C renal 92.2% | UO-31 renal 78.3% | TK-10 renal 106% | ACHN renal 93.6% | CAKI-1 renal 79.8% | A498 renal 97.5% | CCRF-CEM leukemia 76.7% | MOLT-4 leukemia 55.3%

CN1C(=O)C(C2=NNC(c3ccccc3C(=O)O)C2)C(=O)N(C)C1=O (stereo not given)
inactive: HCT-15 colon 106% | HT29 colon 98.5% | SNB-75 CNS 85.4% | SNB-19 CNS 92.9% | U251 CNS 98.1% | PC-3 prostate 95.6% | SK-MEL-5 melanoma 108% | UACC-62 melanoma 96.2% | LOX IMVI melanoma 101% | SK-MEL-28 melanoma 123% | SK-MEL-2 melanoma 98.9% | EKVX NSCLC 102% | SN12C renal 97.2% | UO-31 renal 86.5% | TK-10 renal 96.9% | ACHN renal 106% | CAKI-1 renal 86.6% | A498 renal 90.8% | CCRF-CEM leukemia 96% | MOLT-4 leukemia 93.8%
